Sampled rows, rich in hits. Any-hit rate of the full collection: about 6.6%.
Mdm2 MdmX PPI: human Mdm2/MdmX binding inhibition; inhibition, % at 8 µM; SaOS-2 split-luciferase Mdm2/MdmX complementation, luminescence; 330,000 tested, 3% active; O15151+Q00987; AID 485346;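 active = inhibition of at least 50% at 8 µM in the primary screen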
Gli-Sufu antag: antagonists of Gli-Sufu signaling; Sufu-KO-LIGHT fibroblasts, Gli luciferase reporter luminescence; inhibition, % at 5 µM; 340,000 tested, 0.74% active; AID 588413;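 active = inhibition above about 55%, limit read from the data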
MPTP inh: permeability transition pore inhibition | isolated mouse mitochondria, Ca2+ swelling absorbance, 30 min | inhibition, % at 10 µM | 360,000 tested, 1.4% active;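 active = inhibition of 50% or more, scaled per plate between neutral and stimulator controls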
Beta apoptosis: blocks beta cell apoptosis. INS-1E cytokine-induced death, ATP luminescence, 48 h; percent of positive-control rescue, neutral wells zero. protection from apoptosis, % (concentration not given with the values). 300,000 tested, 0.8% active. AID 435005;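 active = Every replicate reaches about 75%, or at least half do and their mean reaches it too, limit read from the data; inconclusive = At least half of replicates reach the limit but their mean does not; inactive = Under half of replicates reach the limit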;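 also: higher means more ATP so stronger rescue from cytokine killing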
CSC inhib: cancer stem cell inhibition. cancer stem cell-like cells viability, luminescence. 300,000 tested, 1.1% active. AID 2717. inhibition, % at 7.5 µM; in the data active = inhibition above about 75%; inconclusive = no clear call, values can overlap the other calls; tested in HMLE shEcad cells
NR3A LBD binder: modulators (binders) of human NR3A ligand-binding domain | NR3A LBD differential scanning fluorimetry, Tm shift; 0% = protein alone, 100% = glycine-bound protein | Tm shift relative to glycine control, % at 25 µM | 340,000 tested, 2.5% active | AID 1259313;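 active = melting temperature shift of at least 10% of the positive control shift, at one fixed dose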
Gli antag conf: confirmation of Gli-SUFU pathway antagonists | shares compounds with Gli-Sufu antag | Sufu-KO-LIGHT cells, Gli luciferase reporter, luminescence | inhibition, % at 5 µM | 2,500 tested, 40% active | AID 602428;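 active = mean inhibition at 5 µM reaching about 45%, limit read from the data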
SufuKO cytotox: counter-screen for Gli-SUFU antagonists: cytotoxicity | 2,500 tested, 32% active | shares compounds with Gli-Sufu antag | Sufu-KO-LIGHT cells cytotoxicity, ATP luminescence | cytotoxicity, % at 5 µM | AID 651994;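 active = mean cytotoxicity at 5 µM above about 25%, limit read from the data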;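 also: cells exposed to compound overnight for roughly 16 to 18 hours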
Wnt3a cs: inhibits Wnt3a reporter, counter-screen for Gli-SUFU antagonists. AID 651995. shares compounds with Gli-Sufu antag. Wnt-LIGHT cells, Wnt3a-driven luciferase reporter, luminescence. inhibition, % at 6.25 µM. 2,500 tested, 20% active;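 active = mean inhibition above about 25%, limit read from the data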
A number is an active result.

How did COC1C(CO)OC(n2c3c(Cl)cccc3c3c4c(c5c6cccc(Cl)c6[nH]c5c32)C(=O)NC4=O)C(O)C1O (centres undefined) do in these assays?
Gli-Sufu antag: 61.7; MPTP inh: inactive; NR3A LBD binder: inactive; Gli antag conf: inactive; SufuKO cytotox: 25.7; Wnt3a cs: 29.7

Results for O=C(N/N=C/c1ccc2nccnc2c1)c1ccccc1O ?
Mdm2 MdmX PPI: inactive; Beta apoptosis: inactive; CSC inhib: inactive

Results for CCOc1ccc(S(=O)(=O)NCc2ccncc2)cc1NC(=O)c1ccccc1 ?
Mdm2 MdmX PPI: inactive; Gli-Sufu antag: 63; MPTP inh: inactive; Beta apoptosis: inactive; CSC inhib: inactive; NR3A LBD binder: inactive; Gli antag conf: 66; SufuKO cytotox: 28; Wnt3a cs: inactive

What do the screens show for `CCOc1cc(C(C(=O)NCC2CCCO2)N(C(=O)Cn2nnc3ccccc32)c2ccc(OC)c(OC)c2)ccc1O` (centres undefined)?
Mdm2 MdmX PPI: inactive; Gli-Sufu antag: 57.5; MPTP inh: inactive; Beta apoptosis: inactive; NR3A LBD binder: inactive; Gli antag conf: inactive; SufuKO cytotox: inactive; Wnt3a cs: inactive

What do the screens show for `CS(=O)(=O)N(C(=O)NC(=O)NC12CC3CC(CC(C3)C1)C2)C1CCCCC1`?
Mdm2 MdmX PPI: inactive; Gli-Sufu antag: inactive; MPTP inh: inactive; Beta apoptosis: inactive; CSC inhib: inactive; NR3A LBD binder: inactive

How did CCCn1c(Sc2nc3c(c(=O)[nH]c(=O)n3C)n2CCC)nc2c1c(=O)[nH]c(=O)n2C do in these assays?
Mdm2 MdmX PPI: inactive; Gli-Sufu antag: 99; MPTP inh: inactive; Beta apoptosis: inactive; CSC inhib: inactive; NR3A LBD binder: inactive; Gli antag conf: inactive; SufuKO cytotox: inactive; Wnt3a cs: inactive

How did COc1ccc(Cl)cc1C1=NOC2(CCC2)C(=O)N1Cc1cccc(C#N)c1 do in these assays?
MPTP inh: inactive

How did c1ccc(SCCCCN2CCOCC2)cc1 do in these assays?
Mdm2 MdmX PPI: inactive; Gli-Sufu antag: inactive; MPTP inh: inactive; Beta apoptosis: inactive; CSC inhib: inactive; NR3A LBD binder: inactive; Gli antag conf: inactive; SufuKO cytotox: 27; Wnt3a cs: inactive

What do the screens show for `Cc1cccc(C)c1NC(=S)N(CCN1CCCCCC1)Cc1ccco1`?
Mdm2 MdmX PPI: inactive; Gli-Sufu antag: inactive; MPTP inh: inactive; Beta apoptosis: inactive; CSC inhib: inactive; NR3A LBD binder: inactive; Gli antag conf: inactive; SufuKO cytotox: inactive; Wnt3a cs: inactive

What do the screens show for `Cc1c(NC(=O)CSc2nc3ccccc3n2C)c(=O)n(-c2ccccc2)n1C`?
Mdm2 MdmX PPI: inactive; Gli-Sufu antag: inactive; MPTP inh: inactive; Beta apoptosis: inactive; CSC inhib: inactive; NR3A LBD binder: inactive

Results for Cc1cc2cc3c(cc2nc1SCC(=O)N1CCCC1)OCCO3 ?
Mdm2 MdmX PPI: inactive; Gli-Sufu antag: inactive; MPTP inh: inactive; NR3A LBD binder: inactive

Results for COC(=O)C12OCC34C(CC5C(C)=C(O)C(=O)CC5(C)C3C(O)C1O)OC(=O)C(OC(=O)C=C(C)C)C24 (centres undefined) ?
Gli-Sufu antag: 91; MPTP inh: inactive; NR3A LBD binder: 14; Gli antag conf: 95; SufuKO cytotox: 76; Wnt3a cs: 105

How did COC(=O)c1ccc(CN2CCCC(C(=O)Nc3cccc(-n4cccn4)c3)C2)cc1 (centres undefined) do in these assays?
Mdm2 MdmX PPI: inactive; Gli-Sufu antag: inactive; MPTP inh: inactive; Beta apoptosis: inactive; CSC inhib: inactive; NR3A LBD binder: inactive; Gli antag conf: inactive; SufuKO cytotox: inactive; Wnt3a cs: inactive

Results for Cc1ccc(-n2nnnc2SCC(=O)Nc2cccnc2Cl)cc1 ?
Mdm2 MdmX PPI: inactive; Gli-Sufu antag: inactive; MPTP inh: inactive; Beta apoptosis: inactive; CSC inhib: inactive; NR3A LBD binder: inactive; Gli antag conf: inactive; SufuKO cytotox: inactive; Wnt3a cs: inactive

What do the screens show for `FC(F)(F)c1cc(-c2ccco2)nc(-n2cnc3ccccc32)n1`?
Mdm2 MdmX PPI: inactive; Gli-Sufu antag: inactive; MPTP inh: inactive; Beta apoptosis: inactive; CSC inhib: inactive; NR3A LBD binder: inactive

What do the screens show for `CC(C)C[C@H]1COc2cccc(N3CCN(Cc4ccccc4F)CC3)c2S(=O)(=O)N1`?
MPTP inh: inactive

What do the screens show for `CCCSc1nnc(NC(=O)c2nc(SC)ncc2Cl)s1`?
Mdm2 MdmX PPI: inactive; Gli-Sufu antag: 56.3; MPTP inh: inactive; Beta apoptosis: inactive; CSC inhib: inactive; NR3A LBD binder: inactive; Gli antag conf: inactive; SufuKO cytotox: inactive; Wnt3a cs: inactive

Results for N=c1nc2n(cc1F)C1OC(CO)C(O)C1O2 (centres undefined) ?
Gli-Sufu antag: 56; MPTP inh: inactive; NR3A LBD binder: inactive; Gli antag conf: 47; SufuKO cytotox: 26; Wnt3a cs: 36

How did COc1cc(C(=O)N/N=C(\c2ccccc2)c2ccccn2)cc(OC)c1OC do in these assays?
Mdm2 MdmX PPI: inactive; Gli-Sufu antag: 92; MPTP inh: inactive; Beta apoptosis: 86; CSC inhib: inactive; NR3A LBD binder: inactive; Gli antag conf: 84; SufuKO cytotox: 38; Wnt3a cs: 57

What do the screens show for `COc1ccc2[nH]c(C)c(CCNC(=S)Nc3ccccc3C)c2c1`?
Mdm2 MdmX PPI: inactive; Gli-Sufu antag: 69.0; MPTP inh: inactive; CSC inhib: inactive; NR3A LBD binder: inactive; Gli antag conf: inactive; SufuKO cytotox: inactive; Wnt3a cs: inactive

What do the screens show for `COc1ccc(Nc2nc(N)c([N+](=O)[O-])c(NCCO)n2)cc1`?
Mdm2 MdmX PPI: inactive; Gli-Sufu antag: inactive; MPTP inh: inactive; Beta apoptosis: inactive; CSC inhib: inactive; NR3A LBD binder: inactive

Results for CC1CCN(C(=S)Nc2ccc(F)cc2)CC1 ?
Mdm2 MdmX PPI: inactive; Gli-Sufu antag: 64; MPTP inh: inactive; Beta apoptosis: inactive; NR3A LBD binder: inactive; Gli antag conf: inactive; SufuKO cytotox: inactive; Wnt3a cs: inactive

How did Clc1ccc(C[n+]2cc(-c3ccccc3)n3c2CCC3)cc1Cl do in these assays?
Mdm2 MdmX PPI: inactive; Gli-Sufu antag: 59; MPTP inh: inactive; Beta apoptosis: inactive; CSC inhib: inactive; NR3A LBD binder: inactive; Gli antag conf: 51; SufuKO cytotox: 37; Wnt3a cs: inactive

Results for O=c1c(-c2ccc(Oc3ccccc3)cc2)[n+]([O-])c2ccccc2n1OCc1ccccn1 ?
Mdm2 MdmX PPI: inactive; Gli-Sufu antag: 95; MPTP inh: inactive; Beta apoptosis: inactive; CSC inhib: inactive; NR3A LBD binder: inactive; Gli antag conf: inactive; SufuKO cytotox: inactive; Wnt3a cs: inactive

How did Cc1ccc(N(CC(=O)Nc2ccc3c(c2)OCCO3)S(C)(=O)=O)cc1 do in these assays?
Mdm2 MdmX PPI: inactive; Gli-Sufu antag: inactive; MPTP inh: inactive; Beta apoptosis: inactive; CSC inhib: inactive; NR3A LBD binder: inactive
